Measurements reported in PubChem BioAssay AID2330 (Broad Institute, 2010).
About 2,800 (7.6%) of roughly 37,000 compounds were called active. Not shown: some 1% with an inconclusive outcome. Many of the other results were omitted from the sample, so actives are more common in it than they were. Unmarked numbers belong to inactive results. Rule as the data show it: active = inhibition above about 80%; inconclusive = no clear call, values can overlap the other calls; inactive = below that.

Assay: NOMO-1 AML cell viability reduction, primary screen, STK33 inhibitor project, CellTiter-Glo luminescence (AID 2330)
Details: NOMO-1 AML viability, 72 h, stronger effect = higher value, concentration not given here

| SMILES | inhibition |
| --- | --- |
| COC(=O)c1ccccc1NC(=O)CSc1n[nH]c(-c2ccncc2)n1 | 19.3% |
| C[C@H]1CN([C@@H](C)CO)C(=O)c2cccc(NS(=O)(=O)c3cn(C)cn3)c2O[C@@H]1CN(C)C(=O)Nc1ccc(F)cc1 | 7.11% |
| O=C(CC(C(=O)O)N1CCNCC1)Nc1cccc(Cl)c1 (centres undefined) | 9.13% |
| C[C@@H]1CN([C@H](C)CO)C(=O)Cc2cc(NC(=O)Cc3cn(C)c4ccccc34)ccc2O[C@@H]1CN(C)Cc1ccc(C(F)(F)F)cc1 | 112% (active) |
| COC(=O)C1=C[C@H](O[C@@H]2O[C@H](CO)[C@@H](O)[C@H](O)[C@H]2O)C[C@H]2[C@]3(C)C[C@@H](c4ccoc4)OC(=O)[C@H]3CC[C@@]12C | 22.8% |
| CC(C)=CC1C(C(=O)O)C1(C)C (centres undefined) | -10.7% |
| C[C@@H]1CN([C@H](C)CO)C(=O)c2cccc(NC(=O)c3nc4ccccc4s3)c2O[C@@H]1CN(C)Cc1ccc(Oc2ccccc2)cc1 | 54.9% |
| Cc1ccc(S(=O)(=O)N(C)C[C@@H]2Oc3ccc(NC(=O)Cn4cnnn4)cc3CC(=O)N([C@H](C)CO)C[C@H]2C)cc1 | -11.1% |
| Cc1ccc(S(=O)(=O)N(C)C[C@@H]2Oc3ccc(NC(=O)Nc4ccc5c(c4)OCO5)cc3C(=O)N([C@@H](C)CO)C[C@@H]2C)cc1 | 45.7% |
| O=C(CCn1cnc2ccccc2c1=O)Nc1cccc(C(F)(F)F)c1 | -23.9% |
| Cc1ccc(S(=O)(=O)Nc2cccc3c2O[C@@H](CN(C)CC2CCCCC2)[C@H](C)CN([C@@H](C)CO)C3=O)cc1 | 10.5% |
| C[C@H](CO)N1C[C@H](C)[C@H](CN(C)C(=O)Nc2ccc(C(F)(F)F)cc2)Oc2ccc(NC(=O)Nc3ccccc3)cc2C1=O | 85.9% (active) |
| Cc1ccc2nc(-c3ccncc3)cc(C(=O)NCc3ccccn3)c2c1 | 53.9% |
| COc1cc(C2OC(c3ccc(O)c(OC)c3)C(C)(O)C2C)ccc1O (centres undefined) | 119% (active) |
| COc1ccc(NC(=O)N(C)C[C@@H]2OCCCC[C@@H](C)Oc3ccc(NC(=O)NC4CCCCC4)cc3C(=O)N([C@H](C)CO)C[C@@H]2C)cc1 | -2.15% |
| CCOC(=O)c1c(NC(=O)Cn2nc([N+](=O)[O-])c(Br)c2C)sc2c1CCCC2 | 41.4% |
| C[C@H]1CN([C@@H](C)CO)C(=O)Cc2cc(NC(=O)CCCCCC(=O)Nc3ccccc3N)ccc2O[C@@H]1CN(C)Cc1ccncc1 | 19.5% |
| Cc1noc(C)c1NC(=O)N(C)C[C@@H]1Oc2ccc(NC(=O)Nc3ccc(C(F)(F)F)cc3)cc2C(=O)N([C@H](C)CO)C[C@@H]1C | 7.38% |
| CCN1CCN(S(=O)(=O)c2cc(OCC(N)=O)c(C)cc2Cl)CC1 | 12.8% |
| COc1ccc(Cl)cc1NC(=O)CSc1nnc(-c2ccc(Cl)c(Cl)c2)n1C | 17.7% |
| COc1ccc(NC(=O)C(=O)NCC(=O)Nc2cccc(C(F)(F)F)c2)cc1 | 14% |
| Cc1ccc(C23CC4CC(CC(CN)(C4)C2)C3)cc1C | 116% (active) |

| SMILES | inhibition |
| --- | --- |
| C[C@@H]1CN([C@@H](C)CO)C(=O)Cc2cc(NC(=O)C3CCCCC3)ccc2O[C@@H]1CN(C)C(=O)Nc1ccc(C(F)(F)F)cc1 | 37.5% |
| CC(=O)c1cccc(NC(=O)CN(c2ccc(F)c(Cl)c2)S(C)(=O)=O)c1 | 13.8% |
| Oc1c(Cl)cc(Cl)c(Cl)c1Cc1c(O)c(Cl)cc(Cl)c1Cl | 107% (active) |
| C/C=C(/C)C(=O)OC1Cc2c(ccc3ccc(=O)oc23)OC1(C)C (centres undefined) | 9.99% |
| Cc1ccc(N(C(C)C(=O)Nc2ccc(F)c(Cl)c2)S(C)(=O)=O)cc1C (centres undefined) | 32.7% |
| O=C(CSc1nnc2c(n1)[nH]c1ccccc12)Nc1cccc(C(F)(F)F)c1 | 112% (active) |
| COc1ccc(OC)c(NC(=O)CSc2n[nH]c(-c3ccncc3)n2)c1 | 14.4% |
| Cc1ccc(S(=O)(=O)N(C)C[C@@H]2Oc3c(NC(=O)Nc4c(C)noc4C)cccc3C(=O)N([C@@H](C)CO)C[C@@H]2C)cc1 | 22.7% |
| Cc1ccc(S(=O)(=O)N(C)C[C@@H]2Oc3ccc(NS(=O)(=O)c4c(C)noc4C)cc3CC(=O)N([C@H](C)CO)C[C@H]2C)cc1 | -13.6% |
| O=C(Nc1ccc(OCc2ccccc2)cc1)OCC1CN(Cc2ccccc2)CCO1 (centres undefined) | 113% (active) |
| Cn1c(=O)c2c(nc(SCC(=O)O)n2Cc2ccc(F)cc2)n(C)c1=O | 17.9% |
| C=C1C(=O)O[C@@H]2[C@H]3C(CO)=CC(=O)C3=C(C)C[C@H](OC(=O)Cc3ccc(O)cc3)[C@@H]12 | 120% (active) |
| C[C@H](CO)N1C[C@H](C)[C@@H](CN(C)Cc2ccc(Cl)c(Cl)c2)Oc2c(NC(=O)Nc3ccccc3)cccc2C1=O | 59.3% |
| C[C@H](CO)N1C[C@H](C)[C@@H](CN(C)C(=O)Nc2ccccc2)Oc2ccc(N(C)C)cc2C1=O | 14.4% |
| COc1ccccc1NC(=O)c1ccc(OCC(=O)O)cc1 | -18.7% |
| CC[C@]1(O)C[C@@H]2CN(CCc3c([nH]c4ccccc34)[C@@](C(=O)OC)(c3cc4c(cc3OC)N(C)[C@H]3[C@@](O)(C(=O)OC)[C@H](OC(C)=O)[C@]5(CC)C=CCN6CC[C@]43[C@@H]65)C2)C1 | 112% (active) |
| C[C@H]1CN([C@@H](C)CO)C(=O)Cc2cc(NC(=O)Nc3ccc(F)cc3)ccc2O[C@H]1CN(C)S(=O)(=O)c1ccccc1 | 108% (active) |
| COC(=O)c1ccccc1NC(=O)CNS(=O)(=O)c1cc(Cl)ccc1Cl | -6.45% |
| C[C@@H]1CN([C@H](C)CO)C(=O)c2cccc(NS(=O)(=O)c3ccc(Cl)cc3)c2O[C@@H]1CN(C)Cc1ccc(Oc2ccccc2)cc1 | 49.7% |
| C[C@@H]1CN([C@@H](C)CO)C(=O)c2cc(NC(=O)c3ccncc3)ccc2O[C@H]1CN(C)Cc1ccc(C(=O)O)cc1 | 19.8% |
| C[C@H]1CN([C@@H](C)CO)C(=O)Cc2cc(NC(=O)Nc3cccc4ccccc34)ccc2O[C@@H]1CN(C)S(C)(=O)=O | 0.688% |
| COc1ccc(C(=O)CCC(=O)Nc2cccnc2)c(OC)c1 | 1.52% |
